Data published in PubChem BioAssay (EPA / NIEHS).
Records with an inconclusive call do not appear. Active and inactive are the calls of the source. The calls were made as follows, unless noted: active = hit-call score of the fitted dose curve at least 0.9, where 1 is the maximum; inactive = score below 0.9.

How the values were obtained:
[1] = CCTE_Mundy_HCI_Cortical_Synap_Neur_Matur_SynapseCount: CCTE's Synaptogenesis and Neurite Maturation Assay in rat cortical cells for Synapse Count, Mundy Lab (AID 2284218)
Method in brief: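 Endpoint: synapses/neuron by HCI (synaptophysin puncta on MAP2-labelled neurites, Hoechst nuclei). Rat primary cortical cells, AraC DIV 5, dosed DIV 7, fixed DIV 12; DMSO negative control.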

[2] = CCTE_Mundy_HCI_Cortical_Synap_Neur_Matur_NeuriteCount: CCTE's Synaptogenesis and Neurite Maturation Assay in rat cortical cells for Neurite Count, Mundy Lab (AID 2284222);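 also: exposure from day 7 to day 12 in vitro with readout at day 12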
Method in brief: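 Rat primary cortical cells; AraC added at DIV 5, chemicals dosed with media change at DIV 7 through DIV 12. MAP2/synaptophysin/Hoechst immunostaining, high-content imaging of neurite number; fitted relative to DMSO.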

[3] = CCTE_Mundy_HCI_Cortical_Synap_Neur_Matur_CellBodySpotCount: CCTE's Synaptogenesis and Neurite Maturation Assay in rat cortical cells for Cell Body Spot Count, Mundy Lab (AID 2284223)
Method in brief: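 Primary rat cortical cultures, AraC added at DIV 5; dosed DIV 7 through DIV 12 […]. Fixed, stained for MAP2 and synaptophysin with Hoechst; cell body-associated synaptophysin puncta per neuron counted by high-content imaging, loss vs DMSO.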

[4] = CCTE_Mundy_HCI_hNP1_Pro_ResponderAvgInten: CCTE's Proliferation Assay in human neuroprogenitor cells, Mundy Lab (AID 2284224; active = hit-call score of the fitted dose curve at least 0.9, where 1 is the maximum)
Method in brief: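 Proliferation was scored as BrdU labelling intensity in human neural progenitors derived from WA09 embryonic cells, measured 26.25 hours after chemical dosing. Activity was fitted relative to DMSO.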

[5] = CCTE_Mundy_HCI_Cortical_NOG_NeuronCount: CCTE's Neurite Outgrowth Assay in rat cortical cells for Neuron Count, Mundy Lab (AID 2284236; active = hit-call score of the fitted dose curve at least 0.9, where 1 is the maximum;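 also: neurons counted by imaging betaIII-tubulin and Hoechst stained cortical cells; cells exposed to compound for about 48 hours before fixation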)
Method in brief: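 Read-out: neuron number by high-content imaging of betaIII-tubulin (Alexa Fluor-488) and Hoechst-labelled rat primary cortical cells.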

[6] = CCTE_Mundy_HCI_Cortical_NOG_BPCount: CCTE's Neurite Outgrowth Assay in rat cortical cells for Branch Point Count, Mundy Lab (AID 2284237)
Method in brief: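 Measured 50.33 h after dosing, this morphology endpoint uses rat primary cortical cultures labelled for betaIII-tubulin. Branch points are quantified by high-content imaging, with DMSO as negative control and baseline.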

[7] = CCTE_Mundy_HCI_hNP1_Casp3_7: CCTE's Caspase-Glo 3/7 Assay in human neuroprogenitor cells for Apoptosis, Mundy Lab (AID 2284240)
Method in brief: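 Apoptosis is scored by activated caspase-3/7 luminescence in WA09-derived neural progenitor cells, measured 26.5 h after chemical dosing. Values represent gain of signal relative to DMSO vehicle.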

[8] = CCTE_Mundy_HCI_hNP1_CellTiter: CCTE's Cell Titer-Glo 2 Assay in human neuroprogenitor cells for Viability, Mundy Lab (AID 2284241; active = hit-call score of the fitted dose curve at least 0.9, where 1 is the maximum)
Method in brief: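 Human neural progenitor cells (hNP1, WA09-derived) were plated on poly-L-ornithine/laminin and grown 40 to 44 hours at 37 °C, 5% CO2 before chemical addition. Twenty-four hours later, ATP was measured by CellTiter-Glo luminescence; loss of signal versus DMSO indicates reduced viability.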

[9] = CCTE_Mundy_HCI_Cortical_Synap_Neur_Matur_NeuronCount: CCTE's Synaptogenesis and Neurite Maturation Assay in rat cortical cells for Neuron Count, Mundy Lab (AID 2284242; active = hit-call score of the fitted dose curve at least 0.9, where 1 is the maximum)
Method in brief: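 Measured at DIV 12: fluorescently labelled neurons (Hoechst nuclei, MAP2) in rat primary cortical cultures, counted by high-content imaging. AraC suppressed glia from DIV 5; DMSO served as negative control.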

[10] = IUF_NPC2c_oligodendrocyte_migration_120hr: Leibniz Research Institute for Environmental Medicine (IUF) 120-hour Neural Progenitor Cell Migration Assay for Oligodendrocyte Migration (NPC2c) (AID 2284297);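 also: O4-positive oligodendrocyte migration distance divided by radial glia migration distance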
Method in brief: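 Human fetal neural progenitor spheres (0.3 mm) are plated on poly-D-lysine/laminin in N2 differentiation medium and exposed for 120 h, with half-medium renewal at day 3. Oligodendrocyte (O4+) migration distance comes from ICC imaging, normalised to radial glia migration.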

[11] = IUF_NPC2a_radial_glia_migration_120hr: Leibniz Research Institute for Environmental Medicine (IUF) 120-hour Neural Progenitor Cell Migration Assay for Radial Glia Migration (NPC2a) (AID 2284298)
Method in brief: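 Human fetal-cortex neural progenitor spheres (0.3 mm) plated on poly-D-lysine/laminin in N2 differentiation medium, exposed 120 h at 37C with half-medium renewal at day 3. Radial glia migration distance (um) measured from Hoechst-stained nuclei images; DMSO baseline.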

[12] = IUF_NPC2a_radial_glia_migration_72hr: Leibniz Research Institute for Environmental Medicine (IUF) 72-hour Neural Progenitor Cell Migration Assay for Radial Glia Migration (NPC2a) (AID 2284299)
Method in brief: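 Spheres of human primary neural progenitors migrate on poly-D-lysine/laminin under compound exposure at 37C, 5% CO2. The 72 h radial glia migration distance comes from brightfield images, measured manually.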

[13] = IUF_NPC2b_neuronal_migration_120hr: Leibniz Research Institute for Environmental Medicine (IUF) 120-hour Neural Progenitor Cell Migration Assay for Neuron Migration (NPC2b) (AID 2284300)
Method in brief: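 0.3 mm hNPC spheres on poly-D-lysine/laminin in N2 differentiation medium exposed 120 h, half-medium refresh day 3; 7 concentrations, DMSO max 0.1%. Neuron (TUBB3) distance from sphere core by ICC imaging, normalised to radial glia migration.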

[14] = IUF_NPC3_neuronal_differentiation_120hr: Leibniz Research Institute for Environmental Medicine (IUF) 120-hour Neuronal Differentiation Assay (NPC3) (AID 2284301)
Method in brief: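 Value is percent TUBB3-positive neurons among Hoechst-stained nuclei in the migration area, scored by trained CNN after 120 h differentiation. Primary hNPC spheres on poly-D-lysine/laminin, N2 medium, continuous dosing from day 0, half-refeed day 3; DMSO reference.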

[15] = IUF_NPC4_neurite_length_120hr: Leibniz Research Institute for Environmental Medicine (IUF) 120-hour Neuronal Morphology Assay for Neurite Length (NPC4) (AID 2284302)
Method in brief: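 Neurite length, the mean in um across TUBB3-stained neurons, is derived by skeletonization of high-content images after 120 h differentiation. Compound exposure, 7 concentrations plus solvent control, ran from plating of hNPC spheres on poly-D-lysine/laminin, with medium half-replaced on day 3.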

[16] = IUF_NPC4_neurite_area_120hr: Leibniz Research Institute for Environmental Medicine (IUF) 120-hour Neuronal Morphology Assay for Neurite Area (NPC4) (AID 2284305; active = hit-call score of the fitted dose curve at least 0.9, where 1 is the maximum)
Method in brief: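 Neurite area (pixels, nuclei excluded) of TUBB3-positive neurons from hNPC spheres differentiating 5 days under continuous exposure at 37 C, 5% CO2. High-content imaging; loss of signal versus DMSO control across 7 concentrations.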

[17] = IUF_NPC2-5_cytotoxicity_72hr: Cytotoxicity Assessment at 72 hours in the Leibniz Research Institute for Environmental Medicine (IUF) Neural Progenitor Cell Migration and Differentiation Assay for Cytotoxicity (NPC2-5) (AID 2284306; active = hit-call score of the fitted dose curve at least 0.9, where 1 is the maximum;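 also: LDH release into supernatant measured by resorufin fluorescence marking membrane damage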)
Method in brief: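 Membrane-integrity cytotoxicity at 72 h, read as LDH-driven resorufin fluorescence in supernatant. hNPC spheres from fetal cortex differentiate on coated plates in N2 medium, 37C, 5% CO2; seven serial compound concentrations plus solvent control (DMSO ≤0.1%).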

[18] = IUF_NPC2-5_cytotoxicity_120hr: Cytotoxicity Assessment at 120 hours in the Leibniz Research Institute for Environmental Medicine (IUF) Neural Progenitor Cell Migration and Differentiation Assay (NPC2-5) (AID 2284307; active = hit-call score of the fitted dose curve at least 0.9, where 1 is the maximum)
Method in brief: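 Human fetal (GW 16-19) neural progenitor spheres (0.3 mm) plated on poly-D-lysine/laminin in N2 differentiation medium, exposed 120 h with half-medium renewal at day 3; 7 concentrations plus solvent control, DMSO ≤0.1%. LDH release in supernatant read by resorufin fluorescence.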

[19] = IUF_NPC2-5_cell_number_120hr: Cell Number Assessment at 120 hours in the Leibniz Research Institute for Environmental Medicine (IUF) Neural Progenitor Cell Migration and Differentiation Assay (NPC2-5) (AID 2284308);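 also: count of Hoechst-stained nuclei in migration zone around plated human neural progenitor spheres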
Method in brief: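 Human fetal neural progenitor spheres (0.3 mm) plated on poly-D-lysine/laminin in N2 differentiation medium, exposed five days across 7 concentrations with half-medium refresh at day 3. Hoechst-positive nuclei counted in migration area at 120 h, relative to DMSO.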

[20] = IUF_NPC2-5_viability_120hr: Viability Assessment at 120 hours in the Leibniz Research Institute for Environmental Medicine (IUF) Neural Progenitor Cell Migration and Differentiation Assay (NPC2-5) (AID 2284312)
Method in brief: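 Alamar blue resorufin fluorescence read after 5 days of differentiation, with compound present from day 0 and replenished at day 3. Primary hNPC spheres on laminin-coated plates, 37C; seven concentrations plus solvent control, fitted against DMSO.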

[21] = CCTE_Mundy_HCI_iCellGluta_NOG_NeuriteLength: CCTE's Neurite Outgrowth Assay in iCellGluta cells for Neurite Length, Mundy Lab (AID 2284318; active = hit-call score of the fitted dose curve at least 0.9, where 1 is the maximum)
Method in brief: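 Automated high-content imaging of betaIII-tubulin (Alexa Fluor-488) and Hoechst-stained cells gave neurite length, normalized to the DMSO baseline.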

[22] = IUF_NPC1_cytotoxicity_72hr: Cytotoxicity Assessment at 72 hours in the Leibniz Research Institute for Environmental Medicine (IUF) Neural Progenitor Cell Proliferation Assay (NPC1) (AID 2284332; active = hit-call score of the fitted dose curve at least 0.9, where 1 is the maximum;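 also: rising LDH signal means more cytotoxicity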)
Method in brief: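 Readout is fluorescence from LDH-dependent resazurin conversion, sampled from culture medium after compound contact lasting 72 h. Each well holds one 0.25-0.35 mm human progenitor sphere kept at 37C, 5% CO2 with EGF and FGF.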

[23] = CCTE_Mundy_HCI_iCellGluta_NOG_NeuronCount: CCTE's Neurite Outgrowth Assay in iCellGluta cells for Neuron Count, Mundy Lab (AID 2284340; active = hit-call score of the fitted dose curve at least 0.9, where 1 is the maximum;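 also: cells fixed about 48 h after compound addition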)
Method in brief: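 Neuron count read by automated high-content imaging of Hoechst 33342 and betaIII-tubulin/Alexa Fluor-488 labelling in human iPSC glutamatergic neurons. Activity fitted relative to DMSO.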

[24] = CCTE_Mundy_HCI_iCellGluta_NOG_NeuriteCount: CCTE's Neurite Outgrowth Assay in iCellGluta cells for Neurite Count, Mundy Lab (AID 2284342; active = hit-call score of the fitted dose curve at least 0.9, where 1 is the maximum;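 also: chemical exposure about 48 hours starting 2 hours after plating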)

Measured: outcome

CC(C)O
inactive: [1] | [2] | [3] | [4] | [5] | [6] | [7] | [8] | [9] | [10] | [11] | [12] | [13] | [14] | [15] | [16] | [17] | [18] | [19] | [20] | [21] | [22] | [23] | [24]
